Out of some 310,000 compounds screened, about 14,000 (4.5%) showed an effect of 50% or more. Effects have a minus sign here. The full list was thinned out, with strong results kept by preference.
Biological target: human ether-à-go-go-related gene (hERG) potassium channel (human, UniProt Q12809)
Assay: primary screen, population patch clamp on CHO cells stably expressing hERG; higher = less effect of the substance
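Also: peak tail current of the secondary pulse compared with the same well before compound.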

Sequence of human ether-à-go-go-related gene (hERG) potassium channel (Q12809 whole entry, looked up): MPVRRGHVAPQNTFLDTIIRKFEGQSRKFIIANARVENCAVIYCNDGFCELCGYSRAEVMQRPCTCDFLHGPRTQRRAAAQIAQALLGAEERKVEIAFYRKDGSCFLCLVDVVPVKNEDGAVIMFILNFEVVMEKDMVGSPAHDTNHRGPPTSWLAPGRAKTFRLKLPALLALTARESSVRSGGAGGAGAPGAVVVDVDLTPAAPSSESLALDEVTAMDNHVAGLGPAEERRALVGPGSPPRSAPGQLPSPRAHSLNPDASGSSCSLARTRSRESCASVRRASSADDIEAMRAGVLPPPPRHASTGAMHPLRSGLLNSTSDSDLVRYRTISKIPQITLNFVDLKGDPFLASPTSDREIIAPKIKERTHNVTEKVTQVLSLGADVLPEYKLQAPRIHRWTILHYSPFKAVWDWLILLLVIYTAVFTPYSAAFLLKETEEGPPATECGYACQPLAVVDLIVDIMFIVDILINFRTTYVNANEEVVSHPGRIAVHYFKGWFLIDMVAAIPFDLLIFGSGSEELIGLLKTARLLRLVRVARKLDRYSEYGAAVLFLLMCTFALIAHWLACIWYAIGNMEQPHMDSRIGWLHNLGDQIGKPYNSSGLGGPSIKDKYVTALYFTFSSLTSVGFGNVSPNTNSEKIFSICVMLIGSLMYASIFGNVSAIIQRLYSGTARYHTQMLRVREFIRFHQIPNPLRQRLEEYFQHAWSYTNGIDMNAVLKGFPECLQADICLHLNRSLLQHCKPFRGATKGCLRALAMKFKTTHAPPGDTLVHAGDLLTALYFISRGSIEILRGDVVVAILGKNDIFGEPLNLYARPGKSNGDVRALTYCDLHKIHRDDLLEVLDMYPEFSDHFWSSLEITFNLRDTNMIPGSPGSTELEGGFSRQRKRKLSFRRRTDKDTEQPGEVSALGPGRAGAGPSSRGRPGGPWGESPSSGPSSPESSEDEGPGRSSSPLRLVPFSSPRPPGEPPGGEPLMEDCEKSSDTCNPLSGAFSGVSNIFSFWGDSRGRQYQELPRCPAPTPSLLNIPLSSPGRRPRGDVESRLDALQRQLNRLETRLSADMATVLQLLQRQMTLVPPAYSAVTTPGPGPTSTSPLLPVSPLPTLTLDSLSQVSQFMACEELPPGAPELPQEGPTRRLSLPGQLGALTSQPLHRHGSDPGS

Compared with Cc1ccc(C)c(-n2cc(CNCCCn3cccn3)c(-c3ccccc3)n2)c1, Cc1ccc(-n2cc(CNCCCn3cccn3)c(-c3cccc(C)c3)n2)cc1 is lower in “hERG current change (%, negative = inhibition) at 10uM” value: -64.9% for the first, -71.6% for the second.

Compared with CC(=O)N1CCCN(Cc2cn(-c3cc(C)ccc3C)nc2-c2ccccc2)CC1, Cc1ccc(C)c(-n2cc(CN3CCN(C(=O)c4ncn[nH]4)CC3)c(-c3ccccc3)n2)c1 is lower in “hERG current change (%, negative = inhibition) at 10uM” value: -30.3% for the first, -30.7% for the second.

First: Cc1ccc(-n2cc(CN3CCNC(=O)CC3)c(-c3ccc(F)cc3)n2)cc1
Second: Cc1ccc(-n2cc(CN3CCN(Cc4nccn4C)CC3)c(-c3ccc(F)cc3)n2)cc1
The “hERG current change (%, negative = inhibition) at 10uM” value of the first is lower: -35.4% for the first, -26.8% for the second.

Going from Cc1ccc(-n2cc(CNC(C)Cc3cnccn3)c(-c3cccc(C)c3)n2)cc1 (centres unmarked) to Cc1ccc(-n2cc(CN(C)Cc3nccn3C)c(-c3cccc(C)c3)n2)cc1, the “hERG current change (%, negative = inhibition) at 10uM” value rises from -73.8% to -16.1%.

First: Cc1ccc(-n2cc(CN3CCC(O)(c4ccccn4)CC3)c(-c3ccc(F)cc3)n2)cc1
Second: Cc1ccc(-n2cc(CN3CCN(c4ccccn4)CC3)c(-c3ccc(F)cc3)n2)cc1
The “hERG current change (%, negative = inhibition) at 10uM” value of the first is lower: -56.7% for the first, 11.2% for the second.

Going from COc1cccc(-c2nn(-c3ccccc3)cc2CNC(C)Cn2cncn2)c1 (centres unmarked) to Cn1cc(CN2CCN(Cc3ccccc3)CC2)c(-c2cccc(Cl)c2)n1, the “hERG current change (%, negative = inhibition) at 10uM” value falls from -42.5% to -53%.

Compared with Cc1ccn2c(CNCCCn3cccn3)c(C(=O)N3CCCCCC3)nc2c1, O=C(/C=C/c1nc2ccccc2s1)N1CCCCCC1 is higher in “hERG current change (%, negative = inhibition) at 10uM” value: -23.4% for the first, -0.709% for the second.

Compared with CCOC(=O)C1=NN(c2ccccc2)C(c2ccccc2)CC1=O (centres unmarked), Cc1ccc(C2N(c3ccccc3)C(=S)N3CCCN23)cc1 (centres unmarked) is higher in “hERG current change (%, negative = inhibition) at 10uM” value: 5.31% for the first, 7% for the second.

Going from Cc1nnc2n1N=C(c1ccc(F)cc1F)CS2 to Cc1cc(N2CCN(Cc3cn(C)nc3-c3ccccc3F)CC2)cc(C)n1, the “hERG current change (%, negative = inhibition) at 10uM” value falls from -3.32% to -35%.

Compared with CCOc1ccc(CCNC(=O)c2ccc(S(=O)(=O)N3CCCC3)cc2)cc1OCC, CC(C(=O)Nc1ccc(S(=O)(=O)N2CCCC2)cc1)N(C)Cc1ccc(F)cc1 (centres unmarked) is lower in “hERG current change (%, negative = inhibition) at 10uM” value: -8.47% for the first, -9.91% for the second.

Going from CCn1c2ccccc2c2cc(/C=N/n3c(C)nnc3C)ccc21 to CSCC[C@H](NC(=O)c1nn(C)c(=O)c2ccccc12)c1nc2ccccc2[nH]1, the “hERG current change (%, negative = inhibition) at 10uM” value rises from -25% to -3.07%.

First: O=C(C1=C[C@H](C2CC2)C[C@H](OCCCCO)O1)N1CCOCC1
Second: CC(C1CCN(Cc2cn(C)nc2-c2cccc(Cl)c2)CC1)N1CCOCC1 (centres unmarked)
The “hERG current change (%, negative = inhibition) at 10uM” value of the first is higher: 21.2% for the first, -26.9% for the second.

Compared with CN(C)S(=O)(=O)c1cccc(C(=O)OCC(=O)Nc2sccc2C#N)c1, CCC(C)N(C)Cc1cccc(C2(O)CCN(S(=O)(=O)c3ccc(F)cc3)CC2)c1 (centres unmarked) is lower in “hERG current change (%, negative = inhibition) at 10uM” value: -2.79% for the first, -69.3% for the second.

Going from Cc1cccc(-n2cc(CN3CCN(Cc4nccn4C)CC3)c(-c3cccc(F)c3)n2)c1 to Cc1ccc(-n2cc(CN3CCN(Cc4nccn4C)CC3)c(-c3cccc(C)c3)n2)cc1, the “hERG current change (%, negative = inhibition) at 10uM” value falls from 2.98% to -62.7%.

Compared with Cc1cc([N+](=O)[O-])nn1CC(=O)N/N=C/c1ccccc1F, CCc1ccccc1N1CCN(S(=O)(=O)c2ccc(F)c(C)c2)CC1 is higher in “hERG current change (%, negative = inhibition) at 10uM” value: -5.15% for the first, 4.43% for the second.

Compared with CCC(C)N(C)Cc1cccc(C2(O)CCN(S(=O)(=O)c3ccc(F)c(C)c3)CC2)c1 (centres unmarked), Cc1cc(S(=O)(=O)N2CCN(c3c(C)cccc3C)CC2)ccc1F is higher in “hERG current change (%, negative = inhibition) at 10uM” value: -72.4% for the first, -4.1% for the second.

Going from O=S(=O)(c1ccc(OC(F)(F)F)cc1)N1CCC(O)(c2cccc(C(F)(F)F)c2)CC1 to Cn1cc(CN2CCC(C(O)c3cccs3)CC2)c(-c2cccc(Cl)c2)n1 (centres unmarked), the “hERG current change (%, negative = inhibition) at 10uM” value falls from -4.35% to -57%.

First: CN1CCc2c(sc(N)c2C(=O)O)C1
Second: Cn1cc(CN2CCC(C(O)c3cccs3)CC2)c(-c2ccccc2F)n1 (centres unmarked)
The “hERG current change (%, negative = inhibition) at 10uM” value of the first is higher: 20.8% for the first, -21.5% for the second.

Going from COc1ccc(C2C(C#N)=C(N)OC3=C2C(=O)CC(C)(C)C3)cc1Cn1cc([N+](=O)[O-])cn1 (centres unmarked) to COc1ccc(C2C(C#N)=C(N)OC3=C2C(=O)CC(C)(C)C3)cc1Cn1nc(C)c([N+](=O)[O-])c1C (centres unmarked), the “hERG current change (%, negative = inhibition) at 10uM” value falls from -6.92% to -50.6%.

First: COc1ccc(C2C(C#N)=C(N)OC3=C2C(=O)CCC3)cc1Cn1nc(C)c([N+](=O)[O-])c1C (centres unmarked)
Second: Cc1cnc(C)c(N2CCN(Cc3cn(C)nc3-c3cccc(Cl)c3)CC2)n1
The “hERG current change (%, negative = inhibition) at 10uM” value of the first is higher: -13.3% for the first, -49.6% for the second.

Compared with COC(=O)CCC(=O)OC1(C)C(=O)C=C2C=C(C3CC3)N(C(CO)CO)C=C2C1=O (centres unmarked), COc1ccccc1C(=O)NCC(=O)NNC(=O)C1COc2ccccc2O1 (centres unmarked) is lower in “hERG current change (%, negative = inhibition) at 10uM” value: 5.72% for the first, 2.49% for the second.

Going from COCCN1CCN(Cc2cn(C)nc2-c2cccc(Cl)c2)CC1 to Cc1cc(N2CCN(Cc3cn(C)nc3-c3cccc(Cl)c3)CC2)cc(C)n1, the “hERG current change (%, negative = inhibition) at 10uM” value falls from -15.7% to -65%.

Reference: publication PMC4336329 (PLoS ONE, 2015)
